This is part of a sample that, as a whole, favours compounds with a hit. Of some 83,000 tested, about 20% had one in any assay.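 Activity criterion: percent growth below 10, measured after cells in 96-well plates were exposed to a single compound concentration for 48 hours.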 Unmarked numbers belong to inactive results. Active and inactive are the calls of the source.
Columns and labels:
Assay in all cases: NCI-60 one-dose screen, 48 h (100 = growth as untreated, 0 = no growth, -100 = all killed)
Details in all cases: 10 µM unless noted
T-47D breast = system: T-47D breast
BT-549 breast = system: BT-549 breast
MDA-MB-435 melanoma = system: MDA-MB-435 melanoma
SW-620 colon = system: SW-620 colon
MCF7 breast = system: MCF7 breast
HCT-116 colon = system: HCT-116 colon
HCC-2998 colon = system: HCC-2998 colon
KM12 colon = system: KM12 colon

Compound | growth (T-47D breast) | growth (BT-549 breast) | growth (MDA-MB-435 melanoma) | growth (SW-620 colon) | growth (MCF7 breast) | growth (HCT-116 colon) | growth (HCC-2998 colon) | growth (KM12 colon)
COc1cc(/C=N/NC(=O)Cn2c(C(C)C)nc3ccccc32)ccc1O | 94% | 100% | 100% | 95.7% | 95.1% | 82.4% | 103% | 97.6%
COc1ccccc1NC(=O)N/C(N)=N/c1nc2ccccc2s1 | 52.2% | 50.8% | -18.6% (active) | 25.6% | 20.3% | 13.4% | 28.6% | 10.4%
COc1cccc(Nc2nccc(Nc3ccc4[nH]ncc4c3)n2)c1 | -51.9% (active) | -15.9% (active) | -78.4% (active) | -69.3% (active) | -50.6% (active) | -87% (active) | -7.35% (active) | -44.3% (active)
Cn1cc2c(c1)-c1nc(Nc3ccccc3)ncc1CC2 | 40.7% | 32.1% | 70.3% | 52.1% | 25.2% | 35.4% | 50.7% | 11.9%
O=C(/C=C/c1c(Cl)nc2sccn12)c1ccc(F)c(F)c1 | 50.3% | 71.6% | 82.6% | 77.3% | 45.2% | 69.5% | 85.6% | 83%
CCN1C(=O)N(CC)C2Nn3c(s/c(=C\c4ccc(Cl)cc4Cl)c3=O)=NC21 (configuration not stated) | 76.9% | 38.6% | -40.7% (active) | 30.4% | 28.9% | 15.2% | 73.9% | 13.1%
CSc1n(Cc2ccc3ccccc3c2)c(C)c[n+]1Cc1ccc2ccccc2c1 | 0.45% (active) | -23.4% (active) | -66.2% (active) | 0.772% (active) | -62.8% (active) | -0.907% (active) | -91.1% (active) | -82.5% (active)
O=c1c2c3c(sc2n2c(-c4cn(-c5ccccc5)nc4-c4ccc(Cl)cc4)nnc2n1Cc1ccccc1)CCCC3 | 81.8% | 103% | 103% | 110% | 75.4% | 92.6% | 99.1% | 103%
O=C(O)C1CCC(=O)N1C(=O)OCc1ccccc1 (configuration not stated) | 108% | 112% | 91.3% | 101% | 91.6% | 107% | 104% | 115%
CC/C=C/C/C=C/C/C=C/C/C=C/C/C=C/C/C=C/CCC(=O)Nc1ccn([C@@H]2O[C@H](CO)[C@@H](O)C2(F)F)c(=O)n1 | 28.9% | 29.8% | 36.9% | 30.8% | 14.3% | 12.1% | 55.1% | 43.5%
O=C1/C(=C\c2c[nH]c3ccccc23)c2ccccc2N1c1c(Cl)cccc1Cl | 1.28% (active) | -22.1% (active) | -21.6% (active) | 5.11% (active) | 0.197% (active) | -100% (active) | -91.9% (active) | -82.3% (active)
COc1ccc(C(=O)COc2ccc(/C=C3\Oc4ccccc4C3=O)cc2)cc1 | 73.8% | 114% | 59.7% | 110% | 115% | 92.9% | 115% | 107%
CCc1ccccc1-n1c(-c2ccc(Cl)cc2)cc(-c2ccc(OC)cc2)c(C#N)c1=O | 92.3% | 154% | 89% | 104% | 85.6% | 94.6% | 109% | 87.7%
COc1cccc(-c2nc3sccn3c2-c2ccnc(NCCNS(=O)(=O)c3cccc(F)c3)c2)c1 | -2.17% (active) | -6.02% (active) | 43.8% | 51.9% | 37.7% | 24.5% | 52% | 27.3%
Cc1ccc(/C=C/c2c(C(=O)/C=C/c3ccc(C(F)(F)F)cc3)c(C)nc3ccccc23)cc1 | -13.1% (active) | -30.6% (active) | -87.9% (active) | -43.2% (active) | -14.4% (active) | -56.8% (active) | -74.3% (active) | -70% (active)
CN(C)c1ccc(/C=C/C(=O)c2cccc(Nc3nc(Nc4ccccc4)nc(Nc4ccccc4)n3)c2)cc1 | 81.4% | 99.3% | 101% | 103% | 75.1% | 83.2% | 64.5% | 99.8%
Cc1ccc(Nc2ccc(Nc3ccc(C)cc3)c3c2C(=O)c2cccc(O)c2C3=O)cc1 | 104% | 113% | 104% | 99.4% | 87.6% | 99% | 109% | 92.7%
CC1=C([Se]CC(OC(=O)[C@@H](CO)NC(=O)OC(C)(C)C)C(=O)NC(C)(C)C)C(=O)c2ccccc2C1=O (some centres not stated) | -54.1% (active) | -100% (active) | -82.4% (active) | -85.9% (active) | -72.6% (active) | -100% (active) | -89.9% (active) | -77.7% (active)
C#CCOc1nc(C)cc(C)c1C#N | 96.2% | 106% | 99.9% | 96.5% | 95.5% | 99.4% | 103% | 102%
COc1ccc2c(c1)O/C(=C/c1ccc(OCC(=O)c3ccccc3)cc1)C2=O | 97.4% | 119% | 87% | 131% | 118% | 94.1% | 114% | 105%
COC(=O)[C@]12CC[C@@H](C)[C@H](C)[C@@H]1C1=CC[C@@H]3[C@@]4(C)C(C=O)=C[C@@](C)(COS(C)(=O)=O)C4[C@H](O)C[C@@]3(C)[C@]1(C)CC2 (some centres not stated) | -29.4% (active) | -49.6% (active) | -21.5% (active) | -51.4% (active) | -16% (active) | -85.3% (active) | -85% (active) | -75.4% (active)
NC(N)=NN=C(c1ccccc1)c1ccccc1 | 12.2% | 44.1% | -23.8% (active) | 28.1% | 16.3% | 29% |  | 32.5%
O=C1c2cccc(NCCN=Cc3cc([N+](=O)[O-])ccc3O)c2C(=O)c2c(NCCN=Cc3cc([N+](=O)[O-])ccc3O)cccc21 | 75.8% | 107% | 99.3% | 29.8% | 20.8% | 33.3% |  | 46.8%
CCN1C(=O)N(CC)C2Nn3c(s/c(=C\c4cccc([N+](=O)[O-])c4)c3=O)=NC21 (configuration not stated) | 59.5% | 58.5% | -36.8% (active) | 36.4% | 35% | 23.6% | 87.7% | 26.7%
Fc1c[c-]c(-c2ccccn2)c(F)c1.[CH3-].[Pt+2].c1ccc(P(C[PH+](c2ccccc2)c2ccccc2)c2ccccc2)cc1 | -5.03% (active) | -28.1% (active) | -51.8% (active) | -63.5% (active) | 6.04% (active) | -66% (active) | -27.5% (active) | -40.6% (active)
CCCCCCCOc1c(OC)cc(C2CC(=O)Nc3c2c(C)nn3-c2nc3ccccc3[nH]2)cc1OC (configuration not stated) | 11.8% | 6.89% (active) | -27.6% (active) | 3.05% (active) | 6.22% (active) | 4.4% (active) | 79.2% | 1.11% (active)
C=C1C(=O)O[C@H]2[C@H]1CC/C(COC(=O)C(=O)c1c[nH]c3ccccc13)=C\CC[C@@]1(C)O[C@@H]21 | -56.8% (active) | -67.3% (active) | -59.4% (active) | -64.9% (active) | -16.9% (active) | -88.6% (active) | -79.5% (active) | -56.5% (active)
COC(=O)[C@]12CC[C@@H](C)[C@H](C)[C@@H]1C1=CC[C@@H]3[C@@]4(C)C(C=O)=C[C@@](C)(COS(C)(=O)=O)[C@@H]4C(=O)C[C@@]3(C)[C@]1(C)CC2 | 33% | 42.9% | 62.3% | 35.9% | 18.3% | 5.35% (active) | 43.4% | 23.1%

Source: PubChem BioAssay (NCI)
